Compound activity from PubChem.
The list is not random: actives were taken first. Their share in the collection is about 19%.
DT40 TDP1 no CPT = qHTS for Inhibitors of human tyrosyl-DNA phosphodiesterase 1 (TDP1): qHTS in cells in absence of CPT. DT40 Tdp1-/- hTDP1 cells, no CPT, ATP luminescence, 48 h. Potency, µM (top dose mostly 46.2 µM), inactives show at the highest dose activity change, negative = growth inhibition, actives largely listed as inhibitors. 420,000 tested, 15% active; note: potency is the fitted concentration of half-maximal effect; % is set by controls: 0 for no effect and ±100 for the full control effect; nearly all actives have a fitted effect of over 55% in size
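Camptothecin absent (DMSO only). Human TDP1-complemented DT40 knockout cells, 400 cells/well, 37 °C for minimum 48 hr; ATP measured via CellTiter-Glo, 30 min dark incubation, luminescence.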
IL-1B inflam inh = qHTS for Inhibitors of Inflammasome Signaling: IL-1-beta AlphaLISA Primary Screen; THP-1 LPS/ATP IL-1B secretion, AlphaLISA, 16 h; stronger effect = lower value; activity change, % at 57.5 µM; 360,000 tested, 4.7% active; AID 743279, 2014; in the data active = activity change below about -50%; inconclusive = mostly about -30% to -49%; note: % is set by controls: 0 for no effect and ±100 for the full control effect
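THP-1 cells pretreated 1 hr with compounds (up to 57.5 uM final), then stimulated with LPS (250 ng/mL final) plus ATP (1.25 mM final); secreted IL-1B measured by AlphaLISA after 16 hr, decreased signal indicating inhibition.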
MCF10A rerep = A quantitative high throughput screen for small molecules that induce DNA re-replication in MCF 10a normal breast cells; MCF 10A DNA re-replication, Hoechst nuclear intensity, 48 h; Potency, µM (highest dose often 46.1 µM), for the others: top-dose activity, positive = re-replication, hits mostly activators; 350,000 tested, 2.9% active; AID 624296, 2012; note: potency is the fitted concentration of half-maximal effect; % of control where 0% means no effect; nearly all actives have a fitted effect of over 50% in size
SW480 rerep = A quantitative high throughput screen for small molecules that induce DNA re-replication in SW480 colon adenocarcinoma cells | Potency, µM (doses to about 46.1 µM), without a hit: at the top dose re-replication activation, hits mostly activators | 340,000 tested, 1.8% active | SW480 DNA re-replication, Hoechst DNA content imaging, 48 h; note: potency is the fitted concentration of half-maximal effect; % of control where 0% means no effect; nearly all actives have a fitted effect of over 55% in size
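Hoechst fluorescence of nuclei (405 nm excitation, 500-530 nm emission) measured by plate-scanning imager after 48 hr compound exposure at 37 C; re-replication scored as increased number of nuclei with elevated intensity.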
DT40 TDP1 CPT = qHTS for Inhibitors of human tyrosyl-DNA phosphodiesterase 1 (TDP1): qHTS in cells in presence of CPT. chicken DT40 Tdp1-/-;hTDP1 cells + 20 nM CPT, ATP luminescence, 48 h. Potency, µM (doses to about 46.2 µM), for the others: at the top dose activity change, negative = growth inhibition, most hits filed as inhibitors. 420,000 tested, 12% active. AID 686979, 2013; note: potency is the fitted concentration of half-maximal effect; % is set by controls: 0 for no effect and ±100 for the full control effect; nearly all actives have a fitted effect of over 55% in size
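Chicken DT40 Tdp1-/- cells stably complemented with human TDP1 were seeded at 400 cells/well in medium containing 20 nM camptothecin, exposed to pin-transferred compounds, and grown at 37 °C for at least 48 hr. Viability was read as ATP luminescence.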
BCR signal inh = qHTS Assay to Find Inhibitors of Chronic Active B-Cell Receptor Signaling | ABC-DLBCL IkBa-CBG/CBR reporter, luminescence ratio, 4 h | 340,000 tested, 0.05% active | Potency, µM (series often up to 46.1 µM), for the others: at the highest dose activity change, negative = inhibition, most hits filed as inhibitors; active = well fitted inhibition curve with a large enough effect in the signal ratio, with a control signal flat, not every such curve was filed as active; inconclusive = small, poorly fitted or top-dose-only effect, or effect the other way, or a change in a side signal; the % refers to the signal ratio;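 note: potency is the fitted concentration of half-maximal effect; plate controls were basal doxycycline-induced cells for no effect and cells given 10 µM MG132 for full effect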
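TMD8 human ABC-DLBCL cells with doxycycline-inducible IκBα–green luciferase fusion and unfused red luciferase, in 0.5% FBS medium; compounds up to 46 uM, 4 h at 37C. Green/red luminescence ratio, filter-overlap corrected, fitted to concentration-response curves.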
The depositor's hits bear a star; i = inactive; ? = inconclusive; . = no result shown; [ ] = another dose, or the depositor's remark. Unless noted, calls come from the whole dose curve; as a rule, active = well fitted curve in the direction sought with a large enough effect; inconclusive = small, poorly fitted or top-dose-only effect, or another doubt; inactive = no such curve, though single readings can be large; an effect the other way counts as inactive or inconclusive.

SMILES | DT40 TDP1 no CPT | IL-1B inflam inh | MCF10A rerep | SW480 rerep | DT40 TDP1 CPT | BCR signal inh
C[C@@H]1C(c2cccc(Cl)c2)=NN(c2ccc(Br)cc2)[C@H]1C(=O)N1CCOC1=O | ? | -51* | ? | 3.3µM* | ? | -1%
COc1ccc2nc(NC(=O)c3nc(SCc4ccc(F)cc4)ncc3Cl)sc2c1 | ? | . | . | . | -20% | .
COc1ccccc1C(=O)NC(=O)COC(=O)c1cccc(NC(C)=O)c1 | -19% | i | -8% | -25% | -10% | ?
CN(CC(=O)Nc1ccc(S(=O)(=O)N2CCCC2)cc1)Cc1cccc(Cl)c1Cl | ? | 22 | ? | . | 16µM* | -7%
CN(C)c1ccc(C=O)cc1[N+](=O)[O-] | -25% | . | . | . | 3% | .
Cc1cc(S(=O)(=O)N2CCCC(N3CCOCC3)C2)c(C)cc1Cl (stereo not drawn) | ? | 2 | -1% | ? | ? | 0%
COc1ccc(NC(=O)c2cc(-c3cc(Cl)ccc3C)n[nH]2)c(OC)c1 | ? | -19 | . | . | ? | .
CC(CC(=O)N1CCc2ccccc21)S(=O)(=O)c1ccc2c(c1)NC(=O)CO2 (stereo not drawn) | -12% | 33 | 2% | 0% | -21% | 4%
CCCCCCN1CCN(C2CN(Cc3ccc([N+](=O)[O-])cc3)S(=O)(=O)C2)CC1 (stereo not drawn) | ? | -10 | . | . | ? | .
CCS(=O)(=O)NCCc1csc2nc(-c3ccc(OC)cc3)nn12 | ? | . | . | . | ? | -8%
CCN1C(=O)[C@H]2[C@H]3CN=C(SC)N3[C@@](C)(C(=O)OC)[C@H]2C1=O | 0% | 17 | 5% | -2% | -6% | .
COc1cccc2[nH]c(C(=O)NN)c(N)c12 | 16µM* | 25 | 1% | -5% | ? | ?
CCN(CC)CCNC(=S)Nc1ccc2nc(N3CCN(C)CC3)cc(C)c2c1 | 16µM* | -51* | ? | ? | 26µM* | -7%
COc1ccc(NC(=O)C[C@H]2C(=O)N(c3ccc(OC)cc3)C[C@@H]2C)cc1 | ? | 26 | . | . | -28% | .
O=C(NC(=S)Nc1ccc(S(=O)(=O)N2CCCCC2)cc1)c1cccs1 | 18µM* | 0 | 7% | 13% | 26µM* | 4%
COc1ccccc1NC(=O)c1cc2c(CO)cnc(C)c2oc1=Nc1ccc(OC)c(OC)c1 | ? | 36 | -4% | -12% | 9.2µM* | ?
O=C(CSc1nc(N2CCCCC2)nc(N2CCCCC2)n1)N1CCN(c2ccccc2)CC1 | 16µM* | -13 | 2% | -5% | 23µM* | 0%
c1csc(-c2nc3ccccc3[nH]2)c1 | -22% | -1 | -24% | 1% | -22% | ?
CCSc1nnc(NC(=O)C(CC)(C(F)(F)F)C(F)(F)F)s1 | 18µM* | -19 | ? | -1% | ? | ?
COc1ccc(NC(=O)CC2C(=O)N(c3cccc(OC)c3)C(=O)N2Cc2ccco2)cc1 (stereo not drawn) | -18% | 7 | -1% | 1% | -8% | 6%
C/C(=N/NC(=O)c1ccncc1)c1ccc(NC(=O)c2ccccc2)cc1 | -23% | -6 | -4% | -5% | -23% | ?
COc1ccc(NC(=O)Nc2ccc(F)cc2F)c(C)c1 | ? | -26 | 15% | -11% | ? | 26%
CCOC(=O)c1sc(NC(=O)CN2C(=O)NC3(CC(C)CC(C)(C)C3)C2=O)cc1C (stereo not drawn) | 18µM* | -30 | ? | ? | ? | ?
COc1cccc(CN2CCC2(C)C(=O)Nc2cccc3cccnc23)c1OC (stereo not drawn) | 18µM* | -1 | . | . | 16µM* | .
CCOC(=O)c1sc(NC(=O)CN2C(=O)NC3(CC(C)CC(C)(C)C3)C2=O)c(C(=O)OCC)c1C (stereo not drawn) | 10µM* | ? | 4% | 6% | 9.2µM* | ?
SMILES | DT40 TDP1 no CPT | IL-1B inflam inh | MCF10A rerep | SW480 rerep | DT40 TDP1 CPT | BCR signal inh
COc1ccc(/C=C/C(=O)N2CCc3c(cnc(C)c3CNC(=O)c3ccsc3)C2)cc1OC | -27% | . | . | . | 6%[9.04 µM] | .
CCOC(=O)[C@]12CCCC=C1N(Cc1cccc3ccccc13)C(=O)[C@H](CC(=O)NCCCCc1ccccc1)C2 | ? | -1 | . | . | ? | .
C=C(C)Cc1c(C)c(C#N)c2[nH]c3ccccc3n2c1=O | ? | 21 | ? | 8% | 3% | 8%
COc1ccc(NC(=O)c2c(NCc3cccc(F)c3)sc3c2CCC3)c(OC)c1 | 10µM* | . | . | . | 13µM* | -3%
COc1ccc(CCNS(=O)(=O)c2ccc(N3CCCCS3(=O)=O)cc2)cc1 | 21µM* | . | . | . | 23µM* | .
O=C(Nc1ccccc1)c1ccccc1OS(=O)(=O)c1ccccc1 | -30% | -20 | -1% | 0% | -6% | -2%
O=C(CSC1CS(=O)(=O)c2cc([N+](=O)[O-])ccc21)NNC(=O)c1ccc(Cl)cc1 (stereo not drawn) | 2.3µM* | -2 | 17% | 4% | 5.2µM* | ?
Cc1ccc(S(=O)(=O)N(C)CCN(C)c2nc(-c3cccs3)nc3ccccc23)cc1 | 20µM* | . | . | . | ? | .
CC(C)(C)OC(=O)NCc1ccc(NC(=O)c2nc[nH]c2C(=O)NCCCNC(=O)c2[nH]cnc2C(=O)Nc2ccc(CNC(=O)OC(C)(C)C)cc2)cc1 | 26µM* | 84 | ? | ? | 13µM* | -2%
CCOc1cccc(C(=O)N(Cc2ccc(C(C)C)cc2)C2CCS(=O)(=O)C2)c1 (stereo not drawn) | ? | . | . | . | 21µM* | .
O=C1CCC[C@@H]2Cc3nc4cc5c(cc4cc3[C@@H]3CCN1[C@H]23)OCO5 | 16µM* | -10 | -3% | -19% | 18µM* | .
O=C(NC1CC1)C1=NOC(CNc2ncc(C(F)(F)F)cc2Cl)C1 (stereo not drawn) | -12% | -22 | 0% | -2%[9.22 µM] | 0% | -11%
CN(C=O)c1ccc(CSc2ccccc2)cc1 | -25% | ? | 4% | -3% | -2% | .
CN(C)c1ccc(/C=C/c2ccnc3ccccc23)c(N)c1 | 0.63µM* | . | . | . | 0.63µM* | .
Cc1cn([C@H]2C[C@H](O)[C@@H](CNCc3ccc(CN(C)S(C)(=O)=O)o3)O2)c(=O)[nH]c1=O | 0% | 14 | . | . | 4% | .
COc1c(C(=O)Nc2ccccc2N2CCOCC2)cc2ccccc2c1Br | 23µM* | -10 | ? | 1% | ? | .
